PAFAH2 FP inh – PAFAH2 (human) inhibition; recombinant PAFAH2, FP-rhodamine activity probe, fluorescence polarization; AID 492956; inhibition, % at 3.39 µM; hit rate 0.99% among 340,000; Q99487;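 active means inhibition above the mean over all tested compounds plus 3 SD, cut at about 30% in these data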;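 further: inhibitors block probe labeling of enzyme so polarization drops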
CTSL1 counter – blocks F. hepatica cathepsin L1 in PFM18AAP counter-screen | recombinant F. hepatica cathepsin L1, Z-Leu-Arg-MCA fluorescence | inhibition, % at 5.96 µM | hit rate 0.49% among 300,000 | AID 1906;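 active means inhibition above the mean of all tested compounds plus 3 SD, set per screening campaign, cut at about 17% in these data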
PAFAH1B2 inh – inhibitors of human PAFAH1B2 | recombinant PAFAH1B2, FP-rhodamine activity probe, fluorescence polarization | inhibition, % at 3.39 µM | P68402 | hit rate 1.2% among 340,000;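 active means inhibition above the mean of all tested compounds plus 3 SD, cut at about 24% in these data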
PAFAH1B3 inh – blocks human PAF acetylhydrolase 1B catalytic subunit 3 | Q15102 | recombinant PAFAH1B3, FP-rhodamine probe, fluorescence polarization | inhibition, % at 3.39 µM | hit rate 0.28% among 340,000 | AID 492972;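 active means inhibition above the screen-wide average of all tested compounds plus 3 SD, cut at about 25% in these data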
pPAFAH inh – inhibitors of human plasma PAF acetylhydrolase (pPAFAH); recombinant pPAFAH, FP-rhodamine probe fluorescence polarization; AID 463082; hit rate 1.5% among 330,000; inhibition, % at 3.39 µM; Q13093;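 active means inhibition above the mean inhibition across the screen plus 3 SD, cut at about 25% in these data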;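 further: inhibitors block binding of the rhodamine activity-based probe so polarization drops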
Target sequence (Q13093 whole entry, looked up): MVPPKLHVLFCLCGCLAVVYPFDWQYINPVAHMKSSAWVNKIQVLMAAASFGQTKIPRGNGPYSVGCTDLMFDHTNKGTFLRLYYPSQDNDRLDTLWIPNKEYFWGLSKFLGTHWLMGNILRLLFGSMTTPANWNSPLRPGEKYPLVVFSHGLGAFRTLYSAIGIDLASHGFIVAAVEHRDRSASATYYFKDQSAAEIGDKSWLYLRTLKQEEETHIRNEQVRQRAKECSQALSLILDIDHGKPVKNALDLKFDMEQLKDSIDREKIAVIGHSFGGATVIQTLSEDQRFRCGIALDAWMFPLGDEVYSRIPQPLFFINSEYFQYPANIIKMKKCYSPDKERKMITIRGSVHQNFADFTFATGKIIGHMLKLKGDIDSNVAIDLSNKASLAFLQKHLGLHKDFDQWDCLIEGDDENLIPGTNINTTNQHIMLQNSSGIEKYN
PP5 primary – blocks human protein phosphatase 5 activity; P53041; purified PP5c, OMFP substrate fluorescence; inhibition, % at 6.7 µM; hit rate 0.18% among 320,000; AID 1987;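 active means inhibition above the campaign's mean inhibition across all tested compounds plus 3 SD, cut at about 9.5% in these data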
Hits are given with their value; n = inactive; x = no result shown; + = active, no number. Most compounds without a hit are left out; they make up all but 3% or so of the library.

SMILES	PAFAH2 FP inh	CTSL1 counter	PAFAH1B2 inh	PAFAH1B3 inh	pPAFAH inh	PP5 primary
CCOc1cc2c(cc1OCC)CN(C(=O)c1cccc(S(=O)(=O)N3CCCC3)c1)CC2	n	x	n	n	n	n
CC1=C(C(=O)OCc2ccccc2)C(c2ccccc2)NC(=O)N1CCCCCC(=O)O (configuration not stated)	n	n	n	n	n	n
Cc1oc(C(=O)O)cc1COc1cccc2cccnc12	n	n	n	n	28	n
O=C(C=Cc1ccccc1Cl)c1ccccc1	n	x	n	n	x	x
CCc1cccc(C)c1NC(=O)c1cc(=O)[nH]c2ccc(S(=O)(=O)N3CCOCC3)cc12	n	x	n	n	n	n
CC1CCN(S(=O)(=O)c2ccc3c4c2CC(=O)N4CC(C)S3)CC1 (configuration not stated)	62	31	n	n	27	n
O=C1C2CCCN2C(=O)N1CCCN1CCN(c2ccc([N+](=O)[O-])cc2)CC1 (configuration not stated)	n	n	n	n	29	n
O=C(O)c1[nH]c2ccccc2c1C(c1cc(Br)ccc1O)c1c(C(=O)O)[nH]c2ccccc12	n	n	94.4	n	n	n
CCCN(CC(=O)Nc1ccccc1C)C(=O)/C=C/c1ccc(S(=O)(=O)N2CCCCCC2)cc1	n	n	n	n	n	n
COc1cc(C2C(C#N)=C(N)Oc3c2ccc2ccccc32)ccc1OCC(=O)Nc1ccc(C)cc1 (configuration not stated)	n	n	n	n	28	n
COc1ccc(-n2nc(C(=O)N3CCC(N4CCCCC4)CC3)c3c4ccccc4n(C)c3c2=O)cc1	n	19	n	n	n	n
CC1CCCC12NC(=O)NC2=O (configuration not stated)	n	x	n	n	x	x
O=C(NNC(=S)NC(=O)C12CC3CC(CC(C3)C1)C2)c1ccncc1	n	n	45	n	n	n
CCOc1ccc(CN(C)CC(=O)NCc2ccccc2Cl)cc1	n	n	n	n	n	n
O=C(N/C=C/c1ccco1)OCc1ccccc1	n	n	n	n	26	n
Cc1ccc(-c2cc(C(=O)NN3CCOCC3)c3cc(Br)ccc3n2)o1	n	n	n	n	n	n
N#Cc1c(Nc2ccccc2)sc(C(=O)c2ccc(F)cc2)c1N	n	n	30	n	n	n
CCC(CO)Oc1cc(NCc2ccc(Cl)cc2)c2ncn(C(C)C)c2c1 (configuration not stated)	n	x	28	n	n	x
CCCn1c(N)c(C(=O)CN(C)CC(=O)Nc2c(Cl)cccc2Cl)c(=O)[nH]c1=O	n	x	n	n	n	n
N#CC1=C(N)Oc2cc(N)ccc2C1c1ccc(F)cc1 (configuration not stated)	n	n	n	n	n	n
COc1cccc(NC(=O)/C=C/c2ccco2)c1	n	n	n	n	n	n
O=c1c(Cc2ccc(F)cc2)c(O)ccn1CCCn1ccnc1	n	n	n	n	n	n
COc1cc(N=C2C(=O)N3c4c(cccc42)C(C)=CC3(C)C)cc(OC)c1	n	n	n	n	n	n
CCN(CC)C(=O)CSc1nc(O)cc(=O)n1-c1ccccc1OC	n	n	n	n	25	n
Cc1nnc(SCC(=O)N2CCN(S(=O)(=O)c3ccc(Cl)cc3)CC2)[nH]c1=O	n	n	30	n	n	n
SMILES	PAFAH2 FP inh	CTSL1 counter	PAFAH1B2 inh	PAFAH1B3 inh	pPAFAH inh	PP5 primary
Cc1ccsc1C(=O)OCC(=O)NCCNC(=O)COC(=O)c1sccc1C	n	n	n	n	n	n
CCN(CC)CCNC(=O)c1ccc(NC(=O)C2CCN(c3ncnc4sc(C)c(C)c34)CC2)cc1	n	n	n	n	n	n
CCOC(=O)C1=C(O)/C(=C\c2ccc(CNS(=O)(=O)c3ccc(Br)cc3)o2)N=C1C	n	n	n	n	28	n
COc1ccccc1NC(=O)c1ccc(NC(=O)COC(=O)C(C)C)cc1	n	n	n	n	n	n
C[C@]12CC[C@H](O)CC1=CCC1C2CC[C@@]2(C)C1CC[C@@H]2NC(=O)[C@@H](N)Cc1cnc[nH]1 (some centres not stated)	n	x	n	n	x	x
Cc1cc(-c2ccccc2)nc(N/N=C/c2ccc(O)cc2O)n1	n	n	n	n	n	n
O=C(COc1cccc(F)c1)Nc1nc(-c2cccnc2)cs1	n	x	n	n	n	n
CC(C)c1ccc(C2CC(c3ccc(Br)cc3)=NN2C(N)=S)cc1 (configuration not stated)	n	20	n	n	n	n
CC(C)C(C(=O)NCC1CCCO1)N(Cc1ccco1)C(=O)CNS(=O)(=O)c1ccc(F)cc1 (configuration not stated)	n	n	n	n	34	n
COC(=O)C(C)Sc1nc2c(cnn2-c2ccc(Cl)cc2)c(=O)[nH]1 (configuration not stated)	n	n	n	n	n	n
CC(=O)C1=C(O)C(=O)N(Cc2ccccc2)C1c1ccc(Cl)cc1 (configuration not stated)	n	n	29	n	n	n
O=[N+]([O-])c1cccc(C(=Nc2cccc(Cl)c2)NO)c1	n	n	n	n	n	n
COc1ccc(S(=O)(=O)CC(=O)Nc2ccccc2Cl)cc1	n	n	n	n	n	n
COC(=O)c1c(NC(=O)COC(=O)CCNS(=O)(=O)c2ccccc2)sc(C)c1C	n	n	n	n	26	n
N#Cc1cccc(NC(=O)CSc2nnc(C3CC3)n2C2CC2)c1	n	x	n	n	n	n
N#Cc1c(SCC(N)=O)nsc1SCc1ccc(Cl)cc1	n	n	29.7	n	n	n
COc1ccc2c3c(cccc13)OC2=O	n	n	n	n	n	n
O=C(/C=N/O)Nc1ccc2sc3ccccc3c2c1	47.3	n	41.7	61.9	33.5	n
CNc1ccccc(C(=O)/C=C/c2ccccc2OC)c1=O	n	n	n	n	28	n
COCCN(CC(=O)Nc1cccc(C)c1C)C(=O)c1oc2c(Cl)cccc2c1C	n	x	n	n	n	n
Cc1ccc(S(=O)(=O)CCC(=O)OCC(=O)NC(C)c2ccccc2)cc1 (configuration not stated)	n	x	n	n	n	n
O=C(CSc1nc2ccccc2n1CCc1ccccc1)c1ccc(O)c(O)c1	55	x	28	n	x	x
CCOC(=O)C1CCN(C(=O)c2ccc(S(=O)(=O)Nc3ccccc3OC)cc2)CC1	n	x	n	n	n	n
CN(C(=O)Cc1c(C(=O)O)n(C)c2ccccc12)c1ccc(Cl)cc1	n	n	50	n	n	n
COC(=O)CCCN1C(=O)NC(c2ccc(-c3ccccc3)cc2)C(C(=O)OCc2ccccc2)=C1C (configuration not stated)	n	x	n	n	27	x
Cc1ccc(/C=C/C(=O)N2CCN(S(=O)(=O)c3ccc(C)c(C)c3)CC2)o1	n	n	n	n	n	n
Fc1cc2[nH]c(=S)[nH]c2c(Br)c1N1CCSCC1	n	n	n	n	n	n
O=C1NC(=Nc2ccccc2)/C(=C/c2ccco2)S1	n	n	n	n	34	n

Bioassay records from PubChem.
